Hits are enriched below; roughly 2.1% of the tested compounds scored in any of these assays.
RN4220 kill = kills Staphylococcus aureus RN4220. S. aureus RN4220 growth, OD600, 16 h. hit rate 0.33% among 330,000. inhibition, % (concentration not given with the values); in the data active = inhibition above about 85%;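 also: plate controls were untreated cells for no effect and reference antibiotic for full effect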
PrP UTR inh = suppresses PrP 5' UTR mRNA reporter expression. cell-based PrP 5' UTR mRNA reporter, plate reader. inhibition, % (no concentration beside the values). hit rate 0.35% among 340,000. AID 488862; in the data active = inhibition above about 52%; also: 0 = median of the neutral control wells
PfHsp40 yeast = restores yeast growth despite PfHsp40 toxicity; S. cerevisiae expressing PfHsp40, growth rescue, ATP luminescence; growth rescue, % at 12.5 µM; hit rate 0.68% among 340,000; AID 504582; in the data active = growth rescue above about 28%, passing the limit was not always enough;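 also: yeast W303a lacking pdr1 and pdr3 grown in galactose medium; growth measured after three days at 30 °C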
ugtP null kill = kills S. aureus RN4220 lacking UgtP; S. aureus RN4220 ugtP deletion, OD600 growth, 16 h; hit rate 0.54% among 330,000; AID 1259309; growth inhibition, % (test concentration not listed); in the data active = growth inhibition above about 68%;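 also: plate controls were untreated wells for no effect and antibiotic for full effect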
PrPC TRFRET = inhibitors of human cell surface prion protein PrPC; P04156; TR-FRET read-out; inhibition, % at 13.8 µM; hit rate 0.43% among 370,000; in the data active = inhibition above about 24%; also: 0% = median of the test wells and 100% = reference compound wells
CCHF vOTU inh-1 = CCHFV vOTU protease inhibition. inhibition, % at 11.5 µM. Pep-AMC fluorescence. hit rate 0.55% among 370,000; also: 0% = vehicle wells with enzyme and 100% = no enzyme wells
PrP UTR cherry = prion 5' UTR mRNA inhibition, cherry-pick retest | shares compounds with PrP UTR inh | cell-based prion protein 5' UTR reporter, plate reader | inhibition, % at 2.5 µM | hit rate 48% among 1,100; in the data active = inhibition above about 54%
CCHF vOTU inh-2 = confirmation of CCHF virus vOTU protease inhibitors; hit rate 17% among 1,900; shares compounds with CCHF vOTU inh-1; inhibition, % at 11.5 µM; Recombinant CCHFV vOTU, Pep-AMC fluorescence; AID 686976
PrPC TRFRET cf = cell surface PrPC inhibition, TR-FRET confirmation; shares compounds with PrPC TRFRET; cell surface PrPC level; inhibition, % at 13.8 µM; hit rate 65% among 1,500; AID 743200; in the data active = inhibition above about 25%
LD9 cytotox = counter-screen for PrPc inhibitors: cytotoxicity in LD9 cells | shares compounds with PrPC TRFRET | luminescence viability | inhibition, % at 13.8 µM | hit rate 29% among 1,500 | AID 743201; in the data active = inhibition above about 9.5%
* hit, by the source's call; . = no result shown; ! = not confirmed by another sample. Rule as the data show it, unless noted: active = inhibition above about 30%; inactive = the rest.

SMILES	RN4220 kill	PrP UTR inh	PfHsp40 yeast	ugtP null kill	PrPC TRFRET	CCHF vOTU inh-1	PrP UTR cherry	PrPC TRFRET cf	LD9 cytotox	others
c1cnc2c(c1)ccc1ncccc12	1	-10	0	2	0	2	.	.	.
COC(=O)C12OCC34C(CC5C(C)=C(O)C(=O)CC5(C)C3C(O)C1O)OC(=O)C(OC(=O)C=C(C)C)C24 (stereo not drawn)	.	83*	1	.	100*	5	86*	101*	35*
COc1cc2nc(N3CCN(c4cc(C)ccc4C)CC3)nc(N)c2cc1OC	17	5	-1	-4	-12	4	.	.	.
COc1ccc(C2CC(=O)C=C(c3ccc(C)c(F)c3)C2)cc1 (stereo not drawn)	5	.	.	8	.	.	.	.	.
Cc1cccc(NC(=O)CCC2CCN(C(=O)C3CC=CCC3)CC2)c1 (stereo not drawn)	0	-15	1	6	-2	1	.	.	.
O=C(NC1CCCC1)C(c1ccncc1)N(Cc1ccccc1)C(=O)c1ccc(-c2ccccc2)[nH]1 (stereo not drawn)	8	-13	0	5	26*	9	.	18	-9
CC1=CC2OC3CC4OC(=O)C=CC=CC(C(C)O)OCC(O)C(C)CC(=O)OCC2(CC1O)C4(C)C31CO1 (stereo not drawn)	.	95*	.	.	88*	5	95*	99*	60*
CCCOc1ccc(C=NNC(=O)c2ccc(Cn3cc([N+](=O)[O-])cn3)o2)cc1	0	.	.	-6	.	.	.	.	.
Nc1ncnc2c1ccn2[C@@H]1O[C@H](CO)[C@@H](O)[C@H]1O	3	81*	1	12	77*	-3	88*	68*	94*
CC(=O)OC1(C)CC(C)C(=O)C(C(O)CC2CC(=O)NC(=O)C2)C1 (stereo not drawn)	.	63*	12	.	91*	6	96*	101*	55*
COCC=CC1=CC2=CC(=O)C(C)(OC(=O)c3cnc4ccccc4n3)C(=O)C2=CN1c1ccccc1 (stereo not drawn)	8	.	.	4	.	.	.	.	.
C[C@H]1CCC/C=C/[C@@H]2C[C@H](O)C[C@H]2[C@H](O)/C=C/C(=O)O1	.	79*	47*!	.	95*	5	87*	95*	4
Cc1cc(NC2=CC(=O)C(=O)c3ccccc32)no1	.	77*	4	.	-10	81*	-2	.	.	CCHF vOTU inh-2=96*
CC1=C(N2CC2)C(=O)C(CO)=C(N2CC2)C1=O	.	98*	1	.	-39	35*	97*	.	.	CCHF vOTU inh-2=5
CCc1cc(CC)c(C=NNC(N)=O)c(CC)c1C=NNC(N)=O	2	.	.	0	.	.	.	.	.
CC(C)C[C@H]1CN([C@@H](Cc2ccc(O)cc2)CN2CCC[C@@H]2CN2C(=S)NC[C@@H]2Cc2ccccc2)C(=S)N1CC1CCCCCC1	.	.	.	.	-2	9	.	.	.
CCCC1S/C(=N/N=Cc2cccs2)NC1=O (stereo not drawn)	1	.	.	-13	.	.	.	.	.
CC1CN(C(C)CO)C(=O)c2cccc(NC(=O)c3ccc(-c4nccs4)cc3)c2OC1CN(C)C(=O)Nc1cccc2ccccc12 (stereo not drawn)	-4	.	.	-3	.	.	.	.	.
NC(=S)c1cn(C2OC(CO)C(O)C2O)c2ncnc(N)c12 (stereo not drawn)	4	61*	0	-8	28*	-2	83*	37*	37*
